These results are taken from PubChem BioAssay AID1460 (National Center for Advancing Translational Sciences (NCATS), 2008).

The campaign covered roughly 270,000 compounds. About 5,800 (2.1%) were called active. About 16% were inconclusive and are not listed. The call rests on the fitted dose curve; in most records, active means well fitted inhibition curve with a large enough effect; inconclusive means small, poorly fitted or top-dose-only effect; inactive means flat fitted curve, though single readings scatter. This excerpt belongs to a sample that is enriched for actives.
On the % scale 0 is the no-effect control and ±100 the full control effect; potency means the concentration at half of the fitted maximal effect.

Chain of Microtubule-associated protein tau (Homo sapiens) (P10636 561-689 P618L limits assumed): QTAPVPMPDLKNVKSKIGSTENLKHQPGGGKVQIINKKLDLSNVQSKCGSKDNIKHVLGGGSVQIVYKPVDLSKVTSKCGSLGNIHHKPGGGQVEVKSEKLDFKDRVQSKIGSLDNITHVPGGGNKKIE

This assay deals with Microtubule-associated protein tau (Homo sapiens) (UniProt P10636). The assay can be described thus: qHTS for Inhibitors of Tau Fibril Formation, Thioflavin T Binding. Further: nearly all actives have a fitted effect of over 55% in size. As to conditions: recombinant tau K18 P301L, heparin-induced fibrillization, ThT fluorescence; series mostly up to 57.4 µM; activity, negative = inhibition: at the top concentration. The essentials:
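Fibril formation assay: tau K18 P301L at 15 uM with trace Alexa 594 label, heparin inducer 20 uM, pH 7 sodium acetate buffer, 37 C for 6 hr; endpoint ThT signal.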
Take `COc1ccc(C=Nc2cccc3ncccc23)cc1`: the “activity, negative = inhibition” value was -11.3% (inactive). `Cc1ccc(Cc2nc3ccccc3nc2SCC(=O)Nc2cccc(C(F)(F)F)c2)cc1`: the “activity, negative = inhibition” value is 2.29% (inactive). Same read-out and setting: the result for `COc1cc(CC(=O)N/N=C/c2ccccc2)c([N+](=O)[O-])cc1OC` reads -7.85% (inactive). On to `COCC(C)NS(=O)(=O)c1ccc(N2CCCCS2(=O)=O)cc1` (stereo not drawn), for which the “activity, negative = inhibition” value is 6.23% (inactive). In the case of `CCCCc1nn2c(=O)cc(COC(=O)c3ccc(NC(=O)c4ccccc4C)cc3)nc2s1`, the “activity, negative = inhibition” value is -1.76% (inactive).

In the case of `CC(=O)N1C(=O)/C(=C2\SC(=S)N(NC(=O)c3ccc(O)cc3)C2=O)c2ccccc21`, the Potency is 25.1 µM (active).

For the compound `Oc1c(Cl)cc(Cl)c(Cl)c1Cc1c(O)c(Cl)cc(Cl)c1Cl`, the Potency was 20 µM (active). With `CN1c2ccc(Cl)cc2-c2nc(SCC(=O)Nc3cc(F)ccc3F)ncc2S1(=O)=O`, the “activity, negative = inhibition” value is 4.12% (inactive).

With `CC(C)CC(=O)NCC(c1ccc2c(c1)OCO2)N1CCN(c2ccc(F)cc2)CC1` (stereo not drawn), the “activity, negative = inhibition” value was -1.35% (inactive). Consider `O=C(CSc1nc2ccc([N+](=O)[O-])cc2[nH]1)c1ccc(Cl)cc1`, for which the “activity, negative = inhibition” value is -14.3% (inactive). As for `Cc1ccccc1CNC(=O)C1CCCN(S(=O)(=O)N(C)c2ccc(F)cc2)C1` (stereo not drawn), the “activity, negative = inhibition” value was -7.18% (inactive).

In the case of `CC(CCO)Nc1nc2c([nH]1)c(=O)n(C)c(=O)n2C` (stereo not drawn), the “activity, negative = inhibition” value is -1.07% (inactive). Regarding `COc1ccc(NC(=O)CSc2nc3ccccc3n2CC(=O)N2CCCCC2C)cc1` (stereo not drawn), the “activity, negative = inhibition” value is 1.12% (inactive).

Take `COc1ccc(N2CCN(C(C)=C3C(=O)c4ccccc4C3=O)CC2)cc1`: the “activity, negative = inhibition” value is 18.2% (inactive).

`CCN1/C(=C\c2ccc3ccccc3[n+]2CC)Sc2cc(C)ccc21`: the Potency is 15.8 µM (active). With `Cc1ccc(N(C)C(=O)C2CCN(S(=O)(=O)c3ccc4c(c3)CCCN4C(=O)C3CCC3)CC2)cc1`, the “activity, negative = inhibition” value was -6.98% (inactive). Regarding `COc1ccc(CCNc2nc(-c3ccc(Cl)cc3)cc(C(F)(F)F)n2)cc1OC`, the “activity, negative = inhibition” value was -16.6% (inactive). On the same count and under the same terms, the result for `CCOc1ccc(NC(=O)c2c(NCc3cccc(OC)c3OC)sc3c2CCC3)cc1` reads -8.9% (inactive). Consider `COc1ccccc1NC(=O)Cn1cnc2ccc(S(=O)(=O)N3CCC(C)CC3)cc2c1=O`, for which the “activity, negative = inhibition” value was 9.3% (inactive).

Consider `COc1ccc(NC(=O)CCNS(=O)(=O)c2ccc3c(c2)CCCC(=O)N3)cc1Cl`, for which the “activity, negative = inhibition” value was -6.94% (inactive). On the same count and under the same terms, the result for `O=C(NC1CC(=O)N(c2ccccc2)C1)c1ccco1` (stereo not drawn) reads 4.55% (inactive). With `COC(=O)c1cc(NC(=O)c2cnc(SC)nc2-c2ccccc2)cc(C(=O)OC)c1`, the “activity, negative = inhibition” value was -2.89% (inactive).

Take `CN=C1C=C/C(=N/N=c2\ccn(O)cc2C)C=C1C`: the Potency was 6.31 µM (active). `CCN1C(=O)/C(=C2\SC(N3CCCCC3)=NC2=O)c2ccccc21`: the Potency was 11.2 µM (active). Turning to `C=Cc1ccc(Cn2c(C(=O)O)c(CNC3CCCC3)c3ccc(C)cc32)cc1`, the “activity, negative = inhibition” value was -6.7% (inactive). Turning to `CCOC(=O)C1CCN(C(c2ccc(F)cc2)c2sc3nc(-c4ccco4)nn3c2O)CC1` (stereo not drawn), the “activity, negative = inhibition” value is -6.53% (inactive). Regarding `CCOc1ccc2cc(C#N)c(SCC(=O)OC)nc2c1`, the Potency was 3.16 µM (active). With `CCS(=O)(=O)N1CCc2cc(C(=O)NCc3ccc(OC)cc3)ccc21`, the “activity, negative = inhibition” value is -4.87% (inactive). For `CCN(CCCNC(=O)c1c(C)oc2ncn(CC(C)C)c(=O)c12)Cc1ccccc1`, the “activity, negative = inhibition” value is 8% (inactive). Consider `Cc1cccc(C(=O)Nc2nnc(Cc3c[nH]c4ccccc34)s2)c1`, for which the “activity, negative = inhibition” value is -17.2% (inactive). For the compound `Nc1ccc(N=Nc2ccccc2Cl)c(N)n1`, the Potency was 2 µM (active). Consider `COc1ccc(N2CCN(C(=O)CSc3nc4cc(OC)c(OC)cc4cc3C#N)CC2)cc1`, for which the “activity, negative = inhibition” value is -10.6% (inactive). The same measure, in the same setting: next, `COc1ccccc1N1CCN(c2ncnc3onc(-c4ccc(F)cc4)c23)CC1`: -11% (inactive); `O=C(CCc1cn(Cc2ccc(F)cc2)c2ccccc12)NC1CCCCC1`: -4.41% (inactive); `CCC1=NN2C(=N)/C(=C/c3cc(C)n(-c4ccccc4)c3C)C(=O)N=C2S1`: -8.51% (inactive). On the same count and under the same terms, next, `COc1ccc2nc(NC(=O)c3ccc(Br)s3)sc2c1`: -9.29% (inactive). Consider `CN(C)c1nc(=Nc2cccc(Cl)c2)ss1`, for which the Potency is 25.1 µM (active). `CCc1ccc(NC(=O)CSc2nc3c([nH]c4ccccc43)c(=O)n2-c2cccc(OC)c2)cc1`: the “activity, negative = inhibition” value is 13.6% (inactive). As to `CCN1CCc2nc(NC(=O)c3cc(F)c(F)cc3Cl)sc2C1`, the “activity, negative = inhibition” value was 7.9% (inactive).

In the case of `OCCC#Cc1ccc(CN2CCN(Cc3ccsc3)C(CCO)C2)cc1` (stereo not drawn), the Potency is 11.2 µM (active). On to `O=C(Nc1cc(S(=O)(=O)N2CCOCC2)ccc1Cl)c1cc(=O)c2ccccc2o1`, for which the “activity, negative = inhibition” value is 1.79% (inactive).

As to `Cc1ccc(C)c(S(=O)(=O)n2nc(C)c(S(=O)(=O)N3CCC(C)CC3)c2C)c1`, the “activity, negative = inhibition” value was 1.74% (inactive). As to `Cc1c(-c2nsc(NC(=O)c3cccc(Cl)c3)n2)nnn1-c1ccccc1C(F)(F)F`, the “activity, negative = inhibition” value was 10.2% (inactive). With `Cc1c(CCNC(=O)c2ccc(C(F)(F)F)cc2)sc2nc(-c3ccc(F)cc3)nn12`, the “activity, negative = inhibition” value was 2.81% (inactive). `Cc1ccc(C(=O)Cn2cc([N+](=O)[O-])nc2C)cc1`: the “activity, negative = inhibition” value is -1.76% (inactive). Take `CC1CCCN(c2nc3c(S(=O)(=O)c4ccc(C(C)C)cc4)nnn3c3ccsc23)C1` (stereo not drawn): the “activity, negative = inhibition” value is 4.44% (inactive). For `C/C(=N\Nc1cccc(C(=O)O)c1)c1ccc2c(c1)Nc1ccccc1S2`, the Potency was 5.01 µM (active). Take `CCOc1ccc(-n2nc3ccc(NC(=O)c4ccc(OC)c(Cl)c4)cc3n2)cc1`: the “activity, negative = inhibition” value was -17.4% (inactive).

With `CC1CCCN(S(=O)(=O)c2ccc3[nH]c(=O)cc(C(=O)NCCc4ccc(Cl)cc4)c3c2)C1` (stereo not drawn), the “activity, negative = inhibition” value was 6.2% (inactive). `Cc1nnc(C)n1-c1ccc(C(=O)Nc2cccc(Br)c2)cc1`: the “activity, negative = inhibition” value was -13.8% (inactive). The same measure, in the same setting: the result for `O=C(Nc1ccc(S(=O)(=O)N2CCC(c3nc4ccccc4s3)CC2)cc1)c1ccccc1F` reads 2.61% (inactive); that for `Cc1ccc(CNC(=O)CSc2c(C)cnc3c2c(=O)n(C)c(=O)n3C)cc1`, -3.11% (inactive).

With `Cc1ccc(C(=O)NC(=S)Nc2ccccc2C)cc1`, the “activity, negative = inhibition” value is 1.33% (inactive). With `COc1ccc2c(c1)C(=C(C#N)C#N)C(=O)N2CCc1ccccc1`, the Potency is 28.2 µM (active).

In the case of `COc1ccc2nc(Nc3nc(-c4cc5ccccc5oc4=O)cs3)sc2c1`, the “activity, negative = inhibition” value was -4.36% (inactive). For the compound `Cc1ccc(Nc2ccc3cc(S(=O)(=O)N4CCCCC4)ccc3n2)cc1F`, the “activity, negative = inhibition” value was 1.9% (inactive). As for `CCCOc1ccc(Cn2c(O)cc(=O)[nH]c2=O)cc1`, the Potency is 25.1 µM (active).

Take `COc1ccc(Cl)cc1NC(=O)CCn1c(=O)c2cccn2c2ccccc21`: the “activity, negative = inhibition” value was -13.7% (inactive).
